Compounds with a hit are over-represented: about 3.6% of the library has one in this group of screens.
Myeloid diff MLP: induction of myeloid progenitor differentiation, primary screen, cell-based, flow cytometry, MLPCN library; 360,000 compounds, 1% hits; ER-HoxA9 myeloid progenitors, lysozyme-GFP differentiation; calls only at 10 µM;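 active = normalized GFP-positive differentiation at or above the plate's own cutoff, the solvent-only control mean plus 3 SD; inconclusive = no clear call, values can overlap the other calls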;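 also: cells exposed to compound for four days before flow analysis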
FAS TE block: FAS thioesterase domain inhibitors, primary screen, biochemical, fluorescence intensity, uHTS | Fatty acid synthase (Homo sapiens), P49327 | recombinant FAS-TE, OMFH fluorogenic substrate, fluorescence endpoint | inhibition, % at 15 µM | 360,000 compounds, 0.67% hits | AID 602261, 2012;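 active = compounds whose normalised, plate-corrected inhibition of enzyme fluorescence in the single-dose primary screen is 50% or more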;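 also: 0% = DMSO with enzyme and 100% = substrate without enzyme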
CRFR2-BP antag: antagonists of CRF-BP/CRF-R2 complex, primary screen, cell-based, HEK293, calcium dye fluorescence, uHTS; CRF-induced calcium fluorescence; inhibition, % at 11.8 µM; 350,000 compounds, 0.59% hits;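 active = inhibition of the ligand-induced calcium signal above about 50% at the single tested concentration, limit read from the data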
NadD block: inhibitors of S. aureus NadD, primary screen, biochemical, colorimetric, uHTS | Nicotinate-nucleotide adenylyltransferase NadD (Staphylococcus aureus N315) | purified NadD enzyme, colorimetric absorbance read-out | inhibition, % at 20 µM | 360,000 compounds, 0.78% hits; in the data active = inhibition above about 26%
NRP1-CendR mod: modulators of CendR peptide binding to NRP-1, primary screen, biochemical, fluorescence polarization, uHTS | 360,000 compounds, 0.85% hits | AID 602438, 2012 | FAM-RPARPAR peptide binding to NRP-1 | Neuropilin-1 (Homo sapiens), O14786 | inhibition, % at 25 µM;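 active = inhibition or corrected inhibition above about 18%, plus a signal ratio from 0.5 to 1.5, limit read from the data, passing the limit was not always enough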
Active calls of the source: *; i = inactive; u = inconclusive; x = not tested or not shown; + = active, no number.

SMILES	Myeloid diff MLP	FAS TE block	CRFR2-BP antag	NadD block	NRP1-CendR mod
COC(=O)c1cc(OC)c(OC)cc1NC(=O)c1ccco1	i	2	76*	-5	11
CSc1ccccc1C(=O)N1CCN(S(=O)(=O)c2sc(C(=O)O)c(C)c2C(=O)O)CC1	i	-8	84*	3	1
O=C(C(=O)N1CCN(C(=O)c2ccco2)CC1)c1ccccc1	i	x	x	x	6
CSCC[C@H](NC(=O)Nc1cccc(Br)c1)C(=O)O	+	-8	-7	-6	-2
CCN1C(=O)[C@H]2[C@@H](c3ccc(-c4cccc(Cl)c4)c(OC)c3)N[C@@](Cc3ccccc3)(C(=O)OC)[C@H]2C1=O	i	47	1	13	-13
COc1ccccc1-c1nnc(SCC(=O)NC2CCS(=O)(=O)C2)n1N (stereo not drawn)	i	-3	3	5	22*
CCOC(Cn1ccc(=O)[nH]c1=O)OCC	i	-4	4	1	26*
Cc1cc2c(cc1C)NC(=O)C(C)CN2 (stereo not drawn)	i	-7	-7	-3	-7
CSc1cccc(CN2CCC(CO)(Cc3cccc(C(F)(F)F)c3)CC2)c1	i	22	-24	-6	30*
Cc1ccc(-n2c(Cl)c(Cl)nc(Cl)c2=O)cc1	x	78*	-24	-4	23
COC(=O)CCCC[C@@H]1O[C@H](CCc2ccccc2)Cc2[nH][nH]c(=O)c21	i	-26	x	0	-14
COC(=O)[C@@]1(Cc2ccccc2)[C@H]2C(=O)N(C)C(=O)[C@H]2[C@H]2CN=C(SCC3CC3)N21	i	-7	-5	7	-16
O=C1N(Cc2ccccc2)c2ccc(Br)cc2[C@]12C[C@H](O)CO2	i	x	x	x	-21
COc1ccc(/C=N/NC(=O)c2cccnc2)cc1CSc1nc2ccccc2s1	x	8	-16	-8	3
COc1ccc(C(=O)C(CN2CCOCC2)c2ccccc2)cc1 (stereo not drawn)	u	-8	-1	0	4
S=C(NCc1ccc(Cl)c(Cl)c1)Nc1ccc2c(c1)OCO2	i	2	69*	-5	5
COC(=O)CCC(=O)OC1(C)C(=O)C=C2C=C(C3CC3)N(CCCCO)C=C2C1=O (stereo not drawn)	i	-12	3	1	21*
CC(C)c1ccc(/C=c2\sc3n(c2=O)C(N)=C(C#N)C(c2ccc(C(C)C)cc2)C=3C(N)=O)cc1 (stereo not drawn)	i	0	22	25	-18
CC(C)C[C@@H]1CN(CCCC[C@H]2CNC(=O)C(=O)N2CCC2CCCCC2)C(=O)C(=O)N1CC1CCCCC1	i	15	x	22	3
COc1ccccc1Cn1c(C)c(C(=O)NCCC#N)sc1=O	i	-6	x	0	-2
CC(=O)c1cc(-c2ccc(F)cc2)n(CCC(=O)Nc2cccnc2)c1C	i	-3	-45	-3	5
CC(C)NC(=O)C1(C)CSCC(=O)N1CCCn1ccnc1 (stereo not drawn)	i	x	x	x	5
Cc1cccnc1NC(=O)CN1C(=O)NC(C)(c2ccc3ccccc3c2)C1=O (stereo not drawn)	i	-7	14	1	28*
CCOC(=O)c1c(NC(=O)c2ccccc2N(C)S(=O)(=O)c2ccccc2)sc2c1CCCC2	x	30	5	8	-11
Cc1nnc(SCc2ccc(F)cc2Cl)s1	i	0	19	-6	6
SMILES	Myeloid diff MLP	FAS TE block	CRFR2-BP antag	NadD block	NRP1-CendR mod
CCn1c(SCC(=O)NC2CCCC2)nc2c(c1=O)SCC2	i	-8	-2	0	-4
CC(C)(C)Nc1nc2nonc2nc1NC(C)(C)C	+	7	32	-6	2
CN(C)c1cc[n+](CC(=O)c2cccs2)cc1	+	-3	1	1	0
COc1ccc(N=C2C(=Nc3ccc(OC)cc3)N(c3ccc(OC)cc3)C(=S)N2C)cc1	i	29	4	7	-8
Cc1cc(C(=O)N2CCCC(CO)(Cc3ccc(F)cc3F)C2)nn1C (stereo not drawn)	+	-6	19	-9	5
CSc1nc(N)n2nc(-c3ccc(Cl)cc3)cc2n1	i	-5	10	-2	-18

Bioassay records deposited in PubChem by several laboratories.
